# Bioassay records deposited in PubChem BioAssay by several laboratories.
# The list is not random: actives were taken first. Their share in the collection is about 4.1%.
# DAX1 inh-1: blocks DAX1 repression of SF-1 activated StAR promoter; AID 652010; inhibition, % at 6.8 µM; HEK293T StAR-luciferase reporter, SF-1/DAX-1 repression relief; 370,000 tested, 1.1% active;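 active = inhibition above the mean over all tested compounds plus 3 SD, cut at about 3.6% in these data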;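 note: 0% = DAX-1 cells with DMSO and 100% = cells lacking DAX-1 with DMSO; higher inhibition means more luminescence from relief of DAX-1 repression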
# DAX1 inh-2: inhibitors of human orphan nuclear receptor DAX1 (NR0B1). inhibition, % at 6.75 µM. HEK293 Gal4-DAX1 luciferase reporter, luminescence. AID 504766. P51843. 340,000 tested, 0.99% active;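 active = inhibition above the mean over all tested compounds plus 3 SD, cut at about 4.2% in these data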;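 note: 0% = DAX1-transfected cells with DMSO and 100% = empty-vector control cells with DMSO; inhibition shows as a rise in luminescence from relieved DAX1 repression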
# Target sequence (P51843 207-470 limits assumed): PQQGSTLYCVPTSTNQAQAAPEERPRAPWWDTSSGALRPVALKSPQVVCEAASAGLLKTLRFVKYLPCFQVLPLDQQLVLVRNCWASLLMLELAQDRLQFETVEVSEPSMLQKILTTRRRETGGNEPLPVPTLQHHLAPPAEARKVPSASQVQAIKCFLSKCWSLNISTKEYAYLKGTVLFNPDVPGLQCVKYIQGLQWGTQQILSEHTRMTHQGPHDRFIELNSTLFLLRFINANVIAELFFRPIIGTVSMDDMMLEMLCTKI
# ssDAF12 agonist: activators of S. stercoralis DAF-12 nuclear receptor | HEK293 ssDAF-12/GRIP1 lit1-tk-luc reporter, luminescence; % of 3 µM dafachronic acid response | activation, % at 6.8 µM | 370,000 tested, 1% active | AID 652126;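 active = activation above the mean over all tested compounds plus 3 SD, cut at about 0.9% in these data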;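 note: 0% = DMSO-only wells and 100% = 3 µM delta7-dafachronic acid wells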
# hgDAF-12 ag: hgDAF-12 agonism, primary luciferase screen; activation, % at 6.8 µM; 370,000 tested, 1.8% active; HEK293 GAL4-hgDAF12 UAS-luciferase reporter, agonist luminescence; normalized to butyrate control;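 active = activation above a cutoff set at the mean of all screened compounds plus 3 SD, cut at about 10% in these data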;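 note: 0% = DMSO wells and 100% = sodium butyrate wells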
# PolyA inh: yeast polyadenylation inhibition | S. cerevisiae SKY197-pL101 polyadenylation reporter, beta-gal luminescence; efflux-impaired pdr1/pdr3 knockout yeast; score 100 = 6 SD above DMSO | 300,000 tested, 0.02% active | activity score, % at 12 µM;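 active = lowest replicate activity score at least 50, where 100 means six control SD above control mean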;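 note: yeast exposed to compound for 9 h at 30 °C; higher score means more reporter readthrough which indicates perturbed polyadenylation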
# hcDAF12 agonist: H. contortus DAF-12 activation, primary screen; HEK293 hcDAF-12 lit1-tk-luc reporter, luminescence; 0% DMSO, 100% Δ7-dafachronic acid; activation, % at 6.8 µM; 370,000 tested, 1.4% active;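 active = activation above the mean of all tested compounds plus 3 SD, cut at about 5.5% in these data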;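 note: 100% = response to 3 µM Δ7-dafachronic acid high control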
# Numbers without * were called inactive; ? = inconclusive; . = no result given.
SMILES,DAX1 inh-1,DAX1 inh-2,ssDAF12 agonist,hgDAF-12 ag,PolyA inh,hcDAF12 agonist
CCCN(CCC)CCNC(=O)c1cc2c(=O)n(C)c3ccccc3c2n1C,3,5.7*,-1,3,-20,2
Cc1cccc(C(=O)OCC(=O)NCC2COc3ccccc3O2)c1 (stereo not given),4.3*,0,-1,-2,.,3
CCN1/C(=C/C=C/C=C/c2sc3ccccc3[n+]2CC)Sc2ccccc21,.,.,.,.,-8,.
O=[N+]([O-])c1cccc(/C(=N/N=C/c2ccccc2Br)C23CN4CN(CN(C4)C2)C3)c1,0,0,-1,-1,1,0
N#CCCN(C(=O)CSc1nc2ccccc2c(=O)[nH]1)c1ccc(F)cc1,0,0,0,1,.,0
O=c1oc2ccccc2n1CCCOc1ccccc1,2,2,-1,11*,14,1
O=C(Nc1cccc(S(=O)(=O)N2CCOCC2)c1)c1ccc2c(=O)n3c(nc2c1)CCCCC3,-5,-3,-3,-6,23,-4
CCOC(=O)Cn1c(=O)oc2cc(S(=O)(=O)N(C)c3cccc(C)c3)ccc21,0,0,-1,0,3,-1
CC(Oc1ccc2ccc(=O)oc2c1)C(=O)NCC1CCC(C(=O)O)CC1 (stereo not given),1,4.7*,0,-2,0,-1
CCCCOCCCNC(=O)C[C@@H]1C[C@]2(C(=O)OCC)CCC3=C2N(CCC3)C1=O,0,.,-1,-1,.,0
N#CC1CCN(C(=O)c2ccc3c(Cl)c4c(nc3c2)CCCC4)CC1,4.4*,1,-1,2,16,-2
C=CCN1C(=O)[C@H](CC(=O)NCCc2ccccc2OC)[C@@]2(C(=O)OCC)CCCC=C12,-1,.,0,2,.,-1
Cc1cc(C)nc(NS(=O)(=O)c2ccc(NC(=O)c3ccc(O)cc3O)cc2)n1,0,1,0,0,?,5.7*
O=C(NC1CCN(Cc2ccccc2)CC1)C1CCCN(c2nnc(-n3cccc3)s2)C1 (stereo not given),2,0,0,11*,0,3
O=c1oc2ccccc2cc1-c1nc(-c2cccs2)cs1,1,2,0.9*,4,-15,6.1*
CCCCc1cc(=O)oc2cc(OCC(=O)Nc3ccccn3)ccc12,4.3*,2,0,8,-6,5
N#CC1(NC(=O)CSc2nc3ccccc3o2)CCCCC1,1,4.9*,-1,0,.,-2
Cc1c(N=Cc2ccc(O)c(Br)c2)cccc1[N+](=O)[O-],0,0,1.1*,2,11,6.1*
O=[N+]([O-])c1ccc(NN=Cc2ccc(O)cc2)nc1,2,6.0*,-1,13*,.,4
CCOc1ccc(-n2c(SCC(=O)c3ccc4ccccc4c3)nnc2-c2cccc(Cl)c2)cc1,0,.,-1,3,.,-3
COc1ccc2[nH]c(=O)c(CNc3cccc(C)c3)cc2c1,1,1,1.2*,10,-18,5.7*
COc1ccc(-c2cc(NC(=O)Cc3c[nH]c4ccccc34)ccc2Nc2cccnc2)cc1F,-2,.,-1,-2,.,-1
O=[N+]([O-])c1ccc(Sc2nc3ccccc3[nH]2)c(Cl)c1,0,.,-1,-3,.,1
COc1ccc2cc3c(N)nn(C(=O)Cc4c[nH]c5ccccc45)c3nc2c1,0,-1,-2,14*,-13,-3
O=C(O)CN=C(NS(=O)(=O)c1ccc(Cl)cc1)c1ccc(F)cc1,0,6.0*,-1,0,1,0
SMILES,DAX1 inh-1,DAX1 inh-2,ssDAF12 agonist,hgDAF-12 ag,PolyA inh,hcDAF12 agonist
CC1(C)CC(=O)C(N=Nc2ccc(Br)cc2)=C(O)C1,0,.,-1,1,-19,0
C/C(CC(=O)Nc1ccc2c(c1)OCCO2)=N\NC(=O)c1ccccc1F,0,0,0,5,1,2
COc1ccc(CCNC(=O)CN2C(=O)C(=O)N(C3CCCC3)C2=O)cc1OC,1,0,1.3*,1,.,0
O=C(Nc1cccc(Cl)c1)c1cnccn1,0,0,0,3,?,-1
O=C(NCc1ccccc1)[C@@H]1CCCN1C(=O)[C@H]1CCCN1C(=O)N1CCCCC1,-1,.,-1,2,.,0
COc1cc(Cn2cc([C@]34C[C@H]5C(=O)N(C)CC(=O)N5[C@H]3N(S(=O)(=O)c3ccccc3)c3ccccc34)c3ccccc32)cc(OC)c1,.,.,-1,8,.,2
CCOC(=O)C1=C(C)N=c2s/c(=C/c3ccc(OCC(=O)O)cc3)c(=O)n2C1c1ccc(OC)cc1OC (stereo not given),1,-1,1.8*,1,6,0
Cc1ccc(/C=N/Nc2ccc(C(=O)O)cc2)s1,-1,-4,-2,-5,5,-1
NC(=O)C1CCN(C(=O)c2ccc(CS(=O)(=O)c3c(Cl)cccc3Cl)o2)CC1,0,6.9*,-1,4,-14,-1
Nc1cc2c(cc1Br)-c1ccc(F)cc1C2O (stereo not given),0,2,1,12*,.,3
S=C(Nc1ccc(Br)cc1Cl)N1CCCC1,4.1*,1,0,7,-2,2
O=C(Nc1ccc(F)cc1)c1ccccc1NC(=O)C1CC=CCC1C(=O)O (stereo not given),1,0,-1,5,.,1
COc1ccc(OCC(=O)Nc2cc(OC)ccc2N2CCCCC2)cc1,0,0,0,1,8,1
COC(=O)C1Cc2c([nH]c3ccccc23)CN1 (stereo not given),-1,0,0,0,14,-2
C[C@@H](C(=O)Nc1nccs1)N1C(=O)C2CC=CCC2C1=O (stereo not given in full),1,4.8*,-1,-1,.,0
NNc1nc(-c2ccccc2)cs1,1,2,0,4,14,6.0*
Cn1cc(CCOCc2ccccn2)c2ccccc21,3.6*,.,1,5,.,1
C/C(=N\Nc1ccc(Cl)c(C(=O)O)c1)c1ccc(Br)s1,0,2,0,3,-7,2
O=C(NCCc1ccccc1)c1noc2c1CCCCC2,4.3*,3,-1,12*,.,2
O=C1c2cccc3cccc(c23)C(=O)N1CCO,0,-1,-1,2,.,-3
Oc1ccc(/C=N/Nc2ncnc3c2ncn3Cc2ccccc2)cc1O,0,0,1.3*,1,14,-2
O=C(CC1=NCCNC(c2ccccc2)C1)c1ccccc1O (stereo not given),1,0,0,7,-4,5.8*
O=S(=O)(/N=C(/Nc1ccc(F)cc1F)c1ccccc1)c1ccc(Br)cc1,0,.,-1,4,7,2
CC(C)C(C)(C#N)NC(=O)CSc1nnc(-c2ccncc2)n1Cc1ccccc1 (stereo not given),0,0,-1,-1,11,0
Cc1nc2ccc(F)cc2cc1C(=O)NCC1CCCO1 (stereo not given),0,0,0,-1,-5,5.8*
CCCC/C(=N\NC(=O)c1ccc(Br)o1)c1ccccc1,2,2,0,8,28,1
CC(C)(CNC(=O)c1ccc(-c2ccccc2Cl)o1)N1CCOCC1,3,1,0,8,-20,0
COC(=O)C(C[N+](=O)[O-])C1=C(O)CC(C)(C)CC1=O (stereo not given),0,.,-1,-3,.,-2
